# According to PubChem BioAssay:
# Several values for one entry are separate records, joined by “and”; a condition that tells them apart may be missing. Equal entries are not always repeated. Inconclusive results are not listed. Where a structure was tested more than once in an assay, its records may differ in their call. Activity calls are given as the source filed them. Rule as the data show it, unless noted: active = inhibition above about 80%; inactive = the rest.
# Experiments:
# [1] = viability loss in pontine glioma line – cell-based, SU-DIPG-XXV, MIPE5.0, CellTiter-Glo, qHTS, dose response (AID 1347065; cut-off not given, nearly all actives have AC50 up to about 26 µM;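 also: cells exposed to compound for 48 hours before ATP readout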); conditions: CellTiter-Glo ATP luminescence
# [2] = JHH-DIPG-1 glioma cell viability, MIPE5.0 library, CellTiter-Glo luminescence, qHTS (AID 1347067; cut-off not given, nearly all actives have AC50 up to about 26 µM;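 also: cells exposed to compound for 48 hours before readout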); conditions: JHH-DIPG-1 glioma viability, CellTiter-Glo ATP luminescence
# [3] = SU-DIPG-XXV glioma cell viability, MIPE5.0 library, qHTS (AID 1347068; cut-off not given, nearly all actives have IC50 up to about 30 µM)
# [4] = growth inhibition of DIPG glioma cells, dose response, cell-based, SU-DIPG-XVII, MIPE5.0, CellTiter-Glo, qHTS (AID 1347060; cut-off not given, nearly all actives have AC50 up to about 26 µM;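 also: cells exposed to compound for 48 hours before viability readout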); conditions: SU-DIPG-XVII viability, CellTiter-Glo ATP luminescence
# [5] = LFS_MB_P medulloblastoma growth inhibition, cell-based, chromothripsis tumors, cisplatin or BGB combos (AID 1671449); conditions: LFS_MB_P medulloblastoma cells;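 also: cells exposed for 96 hours; 0% = vehicle DMSO and 100% = killing by high DMSO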
# [6] = HDN33 neuroblastoma growth inhibition, cell-based, chromothripsis tumors, cisplatin or BGB combos (AID 1671450); conditions: HDN33 neuroblastoma cells, stronger effect = higher value;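 also: cells exposed to compound for four days; 0% = vehicle DMSO and 100% = cell killing by high DMSO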
# [7] = ICB984 medulloblastoma cell growth inhibition, synergistic combos for chromothripsis tumors, cisplatin or BGB combos (AID 1671451; call rule not given here;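 also: cells exposed for 96 hours before readout; 0% = vehicle DMSO and 100% = killing by high DMSO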); conditions: ICB984 medulloblastoma cells, drug combinations, stronger effect = higher value
# [8] = LFS_MB_1R medulloblastoma cell growth inhibition, synergistic combos for chromothripsis tumors, cisplatin or BGB combos (AID 1671452); conditions: LFS_MB_1R medulloblastoma cells, stronger effect = higher value;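 also: cells exposed for 96 hours before readout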
# [9] = HTB85 osteosarcoma cell growth inhibition, synergistic combos for chromothripsis tumors, BGB or cisplatin IC20 combos (AID 1671453); conditions: HTB85 osteosarcoma cells, drug combinations, stronger effect = higher value;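 also: cells exposed for 96 hours before readout; 0% = vehicle DMSO and 100% = high DMSO killing control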
# [10] = CRL2098 osteosarcoma cell growth inhibition, synergistic combos for chromothripsis tumors, BGB or cisplatin IC20 combos (AID 1671454); conditions: CRL2098 osteosarcoma cells, drug combinations, stronger effect = higher value;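 also: cells exposed for 96 h before readout; 0% = vehicle DMSO and 100% = killing by high DMSO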
# [11] = HD-MB03 medulloblastoma cell growth inhibition, synergistic combos for chromothripsis tumors, BGB or cisplatin IC20 combos (AID 1671455; in the data active = inhibition above about 83%;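 also: 0% = vehicle DMSO and 100% = high DMSO as cytotoxic control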); conditions: HD-MB03 medulloblastoma cells, stronger effect = higher value
# [12] = UWB1.289 ovarian carcinoma cell growth inhibition, synergistic combos for chromothripsis tumors, BGB or cisplatin combos (AID 1671456); conditions: UWB1.289 ovarian carcinoma cells, stronger effect = higher value;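 also: cells exposed to compound for four days; 0% = vehicle DMSO and 100% = killing by high DMSO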
# [13] = LFS_MB_2R medulloblastoma cell growth inhibition, synergistic combos for chromothripsis tumors, cisplatin combos (AID 1671457); conditions: LFS_MB_2R medulloblastoma cells, stronger effect = higher value;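 also: cells exposed to compound for four days before readout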
# [14] = MDA-MB-436 breast carcinoma cell growth inhibition, synergistic combos for chromothripsis tumors, BGB or cisplatin combos (AID 1671458; call rule not given here;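 also: cells exposed for 96 hours; 0% = vehicle DMSO and 100% = killing by high DMSO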); conditions: MDA-MB-436 breast carcinoma growth inhibition, drug combinations, stronger effect = higher value
# [15] = UWB1.289_BRCA1 ovarian cancer growth, cell-based, BGB or cisplatin combinations (AID 1671459); conditions: UWB1.289 BRCA1 ovarian carcinoma, drug combinations, stronger effect = higher value
# [16] = human astrocyte viability loss, single and combined drugs, cytotoxicity control for chromothriptic childhood tumor combination screen, cell-based, BGB or cisplatin IC20 combos (AID 1671460); conditions: Human astrocytes, drug combinations, stronger effect = higher value;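 also: cells exposed to compounds for 96 hours before viability readout; 0% = vehicle and 100% = killing control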
# [17] = growth inhibition of BT084 medulloblastoma cells, cell-based, ICGC_MB145, cisplatin and BGB IC40 combos (AID 1671461); conditions: drug combinations, stronger effect = higher value;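 also: cells exposed to drugs for 96 hours; 0% = vehicle DMSO and 100% = high DMSO full killing control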
# [18] = growth inhibition of RCMB18 medulloblastoma cells, cell-based, cisplatin and BGB IC40 combos (AID 1671462); conditions: stronger effect = higher value;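 also: cells exposed to compound for four days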
# [19] = growth inhibition of CRL1545 osteosarcoma cells, cell-based, cisplatin and BGB IC20 combos (AID 1671464); conditions: stronger effect = higher value;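 also: cells exposed to compound for 96 hours before readout; 0% = vehicle DMSO and 100% = high DMSO killing control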
# [20] = measured here: combination with BGB IC40, at 0.05 µM
# [21] = measured here: with BGB IC20 combination, at 0.5 µM
# [22] = measured here: with cisplatin IC20 combination, at 0.5 µM
# [23] = measured here: combination with cisplatin, at 0.5 µM
# [24] = measured here: combination with cisplatin, at 5 µM
smiles,measurement,setting,value
CC1CNc2c(cccc2S(=O)(=O)N[C@@H](CCCN=C(N)N)C(=O)N2CC[C@@H](C)C[C@@H]2C(=O)O)C1 (stereo partly drawn),outcome,[1],inactive
same,outcome,[2],inactive
same,outcome,[3],inactive
CC(C)c1ccc2c(c1)c(SC(C)(C)C)c(CC(C)(C)C(=O)O)n2Cc1ccc(Cl)cc1,AC50,[4],18.6 µM (active)
same,AC50,[1],18.6 µM (active)
same,AC50,[2],26.3 µM (active)
same,outcome,[3],inactive
COC(=O)Nc1nc2ccc(C(=O)c3ccc(F)cc3)cc2[nH]1,AC50,[4],0.417 µM (active)
same,AC50,[1],0.332 µM (active)
same,AC50,[2],0.417 µM (active)
O=C1C(c2c(O)[nH]c3ccccc23)=Nc2ccccc21,outcome,[2],inactive
same,outcome,[3],inactive
COc1cc(C)c(/C=C/C(C)=C/C=C/C(C)=C/C(=O)O)c(C)c1C,AC50,[1],11.8 µM (active)
same,outcome,[2],inactive
same,outcome,[3],inactive
O=c1[nH]c(=O)n(C2CC(O)C(CO)O2)cc1F (stereo not drawn),inhibition,"[5]; at 0.5 µM, stronger effect = higher value",-20.6% (inactive) and -34.4% (inactive)
same,inhibition,"[5]; measured here: combination with BGB IC20, at 0.005 µM",-20.3% and -26.1%
same,inhibition,"[5]; measured here: combination with BGB IC40, at 0.005 µM",-43.8% and -18.6%
same,inhibition,[5]; [20],-14.2% and -19.6%
same,inhibition,"[5]; measured here: combination with cisplatin, at 0.5 µM, stronger effect = higher value",-24.9% and -48.9%
same,inhibition,"[5]; measured here: combination with cisplatin, at 5 µM, stronger effect = higher value",-34.2% and -34.5%
same,inhibition,"[6]; BGB combo, at 5 µM",90.8% and 95.2%
same,inhibition,[6]; at 0.5 µM,75% (inactive) and 78.5% (inactive)
same,inhibition,"[6]; cisplatin combo, at 5 µM",63% and 78%
same,inhibition,[6]; [21],72.2% and 74.3%
same,inhibition,[6]; [22],71.3% and 78.7%
same,inhibition,"[6]; single agent, at 5 µM",78.6% and 88.5%
same,inhibition,"[7]; BGB IC20 combo, at 0.005 µM",-21.6% and 13.5%
same,inhibition,"[7]; BGB IC40 combo, at 0.005 µM",-12.3% and -34.3%
same,inhibition,"[7]; BGB IC40 combo, at 0.05 µM",-9.05% and -30.1%
same,inhibition,[7]; at 0.5 µM,-17.5% (inactive) and -17.1% (inactive)
same,inhibition,"[7]; cisplatin combo, at 0.05 µM",-9.05% and -34.7%
same,inhibition,"[7]; cisplatin combo, at 0.5 µM",-15.5% and -22.4%
same,inhibition,"[7]; cisplatin combo, at 5 µM",-14.7% and -40.3%
same,inhibition,"[7]; measured here: 5 uM single agent, at 5 µM",-2.45% and 14.3%
same,inhibition,[8]; at 0.5 µM,-19.6% (inactive) and -23.9% (inactive)
same,inhibition,[8]; [20],8.22% and -31%
same,inhibition,[8]; [23],23.3% and -25.8%
same,inhibition,[8]; [24],-7.39% and -26.1%
same,inhibition,[9]; at 0.5 µM,-24.9% (inactive) and 12.1% (inactive)
same,inhibition,"[9]; measured here: with BGB IC20, at 0.5 µM",-52.4% and -21.4%
same,inhibition,"[9]; measured here: with BGB IC20, at 5 µM",5.67% and -8.07%
same,inhibition,"[9]; measured here: with cisplatin IC20, at 0.5 µM",-22.6% and 15.4%
same,inhibition,"[9]; measured here: with cisplatin IC20, at 5 µM",14% and 12.8%
same,inhibition,"[9]; single agent, at 5 µM",12% and 38.7%
same,inhibition,[10]; at 0.5 µM,-50.2% (inactive) and -54% (inactive)
same,inhibition,"[10]; measured here: combination with BGB at IC20, at 0.5 µM",-11.9% and -25.4%
same,inhibition,"[10]; measured here: combination with cisplatin at IC20, at 0.5 µM",-87.1% and -79.9%
same,inhibition,[11]; at 0.5 µM,75.2% (inactive) and 82.3% (active)
same,inhibition,"[11]; measured here: combo with BGB at IC20, at 0.5 µM",72.8% and 77.8%
same,inhibition,"[11]; measured here: combo with cisplatin at IC20, at 0.5 µM",79.4% and 87.9%
same,inhibition,[12]; at 0.5 µM,11% (inactive) and 22.1% (inactive)
same,inhibition,"[12]; measured here: inhibition with BGB combination, at 0.05 µM",-37.3% and -7.93%
same,inhibition,"[12]; measured here: inhibition with cisplatin combination, at 0.05 µM",-10.2% and -15.2%
same,inhibition,[13]; at 0.5 µM,-6.08% (inactive) and -22.6% (inactive)
same,inhibition,[13]; [23],-26% and -30.3%
same,inhibition,[13]; [24],-20.5% and -22.8%
same,inhibition,[14]; at 0.5 µM,39.9% (inactive) and 54.5% (inactive)
same,inhibition,"[14]; measured here: BGB combination, at 0.5 µM",12.4% and 36%
same,inhibition,"[14]; measured here: BGB combination, at 5 µM",22.9% and 47.8%
same,inhibition,"[14]; measured here: cisplatin combination, at 0.5 µM",44% and 56.3%
same,inhibition,"[14]; measured here: cisplatin combination, at 5 µM",73% and 86.7%
same,inhibition,"[15]; BGB combination, concentration series, at 5 µM",17.5% and 50.3%
same,inhibition,[15]; at 0.5 µM,15.2% (inactive) and 29.3% (inactive)
same,inhibition,"[15]; cisplatin combination, concentration series, at 5 µM",55.7% and 77.6%
same,inhibition,[16]; at 0.5 µM,17.4% (inactive) and 30.8% (inactive)
same,inhibition,"[16]; measured here: combo with BGB IC20, at 0.5 µM",14.4% and 24.7%
same,inhibition,"[16]; measured here: combo with cisplatin IC20, at 0.5 µM",5.72% and 15.6%
same,inhibition,[17]; at 0.5 µM,-20.4% (inactive) and -2.18% (inactive)
same,inhibition,"[17]; cisplatin combination, at 0.5 µM",-4.33% and -24.2%
same,inhibition,"[17]; cisplatin combination, at 5 µM",-24.6% and 6.37%
same,inhibition,"[17]; measured here: BGB IC40 combination 0.05 uM, at 0.05 µM",-0.925% and 1.52%
same,inhibition,"[17]; single agent, at 5 µM",-4.53% and -3.71%
same,inhibition,[18]; at 0.5 µM,-3.13% (inactive) and -17.8% (inactive)
same,inhibition,"[18]; cisplatin combo, at 5 µM",11.8% and 9.06%
same,inhibition,"[18]; measured here: BGB IC40 combination, at 0.05 µM",-3.94% and -12.9%
same,inhibition,[18]; [23],1.15% and 0.687%
same,inhibition,"[18]; single agent, at 5 µM",-14.6% and -9.12%
same,inhibition,[19]; at 0.5 µM,30.4% (inactive) and 66.8% (inactive)
same,inhibition,[19]; [21],10.3% and 56.4%
same,inhibition,[19]; [22],40.5% and 71.6%
same,inhibition,"[19]; single agent, at 0.05 µM",7.06% and 11.7%
same,inhibition,"[19]; single agent, at 5 µM",91.4% and 96.1%
